TTR transcr act: TTR transcription activators in neuroblastoma reporter cells, primary screen, cell-based, luminescence, SH-SY5Y, TTR promoter Gaussia luciferase; 100% = recombinant luciferase protein wells; actives 1.3% (n = 92,000); activation, % at 16.7 µM;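 active = activation above the mean of all tested compounds plus 3 SD, cut at about 9.5% in these data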;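 also: cells exposed to compounds for one day before reading; 0% = median of all test compound wells on the plate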
HuH7 TTR inh: TTR promoter reporter inhibitors in hepatoma cells, counter-screen for TTR transcription activator project, cell-based, luminescence, HuH7 hepatoma. actives 4% (n = 1,100). AID 1117279, 2014. inhibition, % at 16.7 µM. shares compounds with TTR transcr act. HuH7 TTR promoter-Gaussia luciferase reporter;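 active = average inhibition above the solvent-only control wells' mean plus 3 SD, cut at about 15% in these data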;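 also: 0% = cells with DMSO only and 100% = cells with inhibitor control FD; inhibitors lower well luminescence so higher value means more inhibition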
TTR up confirm: TTR transcription activators, retest, confirmation, cell-based, luminescence, SH-SY5Y, triplicate; SHSY5Y TTR promoter Gaussia luciferase; 100% = purified Lucia enzyme wells, no cells; shares compounds with TTR transcr act; 1,100 tested, under 10 active; AID 1117280, 2014; activation, % at 16.7 µM;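 active = mean activation above a set limit taken from the earlier primary screen, cut at about 11% in these data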;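 also: 0% = DMSO-treated cells and 100% = recombinant Lucia luciferase without cells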
* = called active by the depositor. The sample as a whole holds a higher share of hits than the screen did.

SMILES	TTR transcr act	others
CC1C(=O)N(Cc2cn(CCC3OCCO3)nn2)CCS(=O)(=O)N1Cc1ccc(-c2ccncc2)cc1 (centres undefined)	-2
C#CCOCCOCCOCCNc1nc(N2CCN(C(=O)[C@H](CC(N)=O)n3cc([C@@H](N)CC(N)=O)nn3)CC2)nc(N2CCN(C(=O)[C@H](CC(N)=O)n3cc([C@@H](N)CC(N)=O)nn3)CC2)n1	14*	HuH7 TTR inh=-4;TTR up confirm=0
CCC1(C)Cc2ccccc2C(=O)N1 (centres undefined)	-2
COc1ccccc1NC(=O)CCC(=O)O	15*	HuH7 TTR inh=5;TTR up confirm=-1
Cc1ccc([C@H]2N[C@]3(CCCN(Cc4ccc(F)cc4)C3=O)[C@H]3C(=O)N(Cc4ccccc4)C(=O)[C@@H]23)cc1	2
CCCCNC(=O)C1(C)CCC(=O)N1CCOC (centres undefined)	13*	HuH7 TTR inh=-8;TTR up confirm=-1
O=C(CNC1CCCC1)Nc1cc(Cl)ccc1[N+](=O)[O-]	-2
O=C1N2CCc3ccccc3C2CS(=O)(=O)N1Cc1ccc(F)cc1 (centres undefined)	2
C[C@@H]1CN([C@H](C)CO)C(=O)c2cc(NC(=O)Cc3cn(C)c4ccccc34)ccc2O[C@H]1CN(C)C(=O)Nc1ccc2c(c1)OCO2	-4
S=c1[nH]nc(-c2cc(-c3ccccc3)n[nH]2)n1/N=C/c1ccccc1	11*	HuH7 TTR inh=-15;TTR up confirm=1
O=C(CC[C@H]1O[C@@H](n2ccc(=O)[nH]c2=O)[C@H](O)[C@@H]1O)N[C@@H](Cc1ccccc1)C(=O)NCc1ccccc1	15*	HuH7 TTR inh=-9;TTR up confirm=-1
CCCCC(=O)Nc1ccnc(-c2cccnc2)n1	0
CN(C)c1cc(Nc2ccc(O)cc2)c([N+](=O)[O-])c2nonc12	6
CCN(CC)C(=O)O[C@H]1CC[C@@]23CCCN2C(=O)CCC[C@H]3[C@H]1C	1
C[C@@H]1CCCN1c1cccc2c1S(=O)(=O)N1CC[C@@H](C1)O2	-1
O=[N+]([O-])c1cccc(NC(=S)N2CCOCC2)c1	1
O=S1(=O)CC(N2CCC(Cc3ccccc3)CC2)CN1Cc1ccc(F)cc1 (centres undefined)	-2
O=C(NNC(=O)c1cc(Cl)ccc1O)c1cccs1	3
CN1CCN(c2ccc(Cl)cc2NC(=O)/C=C/c2cccc(F)c2)CC1	-1
COC(=O)[C@]12C[C@H](CC(=O)NCc3ccc(C)o3)C(=O)N(CCc3ccc(OC)c(OC)c3)C1=C[C@H](C(C)(C)C)O[C@@H]2C	-1
c1ccc(-c2nc3c(ccc4ccccc43)[nH]2)nc1	-4
Clc1cc(Cl)cc(CNC2CCC23CCC(c2ccccc2)CC3)c1 (centres undefined)	2
COc1ccc(Nc2nc(C)cc(C)c2C(N)=O)cc1	-2
O=C(/C=C/C(=O)NCc1cccs1)NCc1cccs1	-1
C[N+]1=C2N[C@@H](c3ccccc3)CC(=O)N2/C(=C\c2ccccc2)[C@@H]1Cc1ccccc1	-1
SMILES	TTR transcr act	others
O=[N+]([O-])c1cccc(-c2noc(-c3ccco3)n2)c1	12*	HuH7 TTR inh=15*;TTR up confirm=-1
c1ccc(Cn2ccc3ccc(-c4ccc5ccn(Cc6cccc(-c7ccsc7)c6)c5c4)cc32)cc1	0
CC(NC(=O)C(=O)NCC1CCCO1)c1ccccc1 (centres undefined)	-1
C=CS(=O)(=O)N(Cc1ccc(C)cc1)[C@@H](CO)C(=O)OC	0
COc1ccc(S(=O)(=O)N2CCN(Cc3ccccc3OC)CC2)cc1	-1
COCCCNC(=O)C[C@H]1C[C@@]2(C(=O)OC)C(=C[C@H](COCc3ccccc3)O[C@@H]2C)N(Cc2ccco2)C1=O	0
O=C(O)CSc1cnc2ccccc2n1	8
CC1CCN(C(=S)c2cn(Cc3cccc(F)c3)c3ccccc23)CC1	10*	HuH7 TTR inh=-17;TTR up confirm=0
CN1C(=O)CSc2ccc(NC(=O)NCc3ccc(F)cc3)cc21	-1
COc1ccc(NC(=O)Cn2nnc(C(=O)NCc3cccs3)c2N)c(OC)c1	2
COc1ccc(-n2c(C)cc(C(=O)COC(=O)Cn3cnc4ccccc43)c2C)cc1	-3
Cc1cccc(N2CCN(S(=O)(=O)c3ccc4c(c3)OCCO4)CC2)c1C	0
CCOc1ccc(C(=O)Nc2cccc(C(=O)O)c2C)cc1Cl	3
C[C@H]1CN(S(=O)(=O)C(C)(C)C)[C@H](CCO)/C1=C\CCO	3

Screens deposited in PubChem BioAssay by The Scripps Research Institute Molecular Screening Center.
